Compound activity as filed in PubChem BioAssay.
HTT cytoprotect: protects HTT-Q103 PC12 cells, measured by ATP; PC12 HTT-Q103 induced, cytoprotection, ATP luminescence, 40 h; Potency, µM (doses to about 56.4 µM), hits mostly activators; actives 0.14% (n = 230,000); AID 1471; also: nearly all actives have a fitted effect of over 45% in size
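Quantitative HTS on tebufenozide-induced (100 nM) PC12 cells expressing HTTQ103 exon 1–GFP; compounds tested as a concentration series; survival measured via cellular ATP.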
HPGD inh: HPGD (human) dehydrogenase inhibition. P15428. purified HPGD, NADH fluorescence kinetic, PGE2 substrate. Potency, µM, hits mostly inhibitors. actives 4.3% (n = 150,000); active = well fitted inhibition curve with a large enough effect, not every such curve was filed as active; inconclusive = small, poorly fitted or top-dose-only effect, or another doubt; inactive = no such curve, though single readings can be large or run the other way
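20 nM HPGD preincubated 15 min at room temperature with compound in 50 mM Tris-HCl pH 8, 0.01% Tween 20. Started with 1 mM NAD+ and 30 uM prostaglandin E2; NADH fluorescence (360/450 nm) read 5 times over 30-s intervals, last minus first.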
GoLoco inh red: RGS12 GoLoco-Gai1 interaction inhibition; actives 0.44% (n = 230,000); AID 880; Gai1:RGS12 GoLoco peptide FP, rhodamine, 10 min; Potency, µM (series often up to 61.6 µM), hits mostly inhibitors; active = well fitted inhibition curve with a large enough effect, not every such curve was filed as active; inactive = no such curve, though single readings can be large or run the other way; also: nearly all actives have a fitted effect of over 30% in size
Target sequence (P63096 whole entry, looked up): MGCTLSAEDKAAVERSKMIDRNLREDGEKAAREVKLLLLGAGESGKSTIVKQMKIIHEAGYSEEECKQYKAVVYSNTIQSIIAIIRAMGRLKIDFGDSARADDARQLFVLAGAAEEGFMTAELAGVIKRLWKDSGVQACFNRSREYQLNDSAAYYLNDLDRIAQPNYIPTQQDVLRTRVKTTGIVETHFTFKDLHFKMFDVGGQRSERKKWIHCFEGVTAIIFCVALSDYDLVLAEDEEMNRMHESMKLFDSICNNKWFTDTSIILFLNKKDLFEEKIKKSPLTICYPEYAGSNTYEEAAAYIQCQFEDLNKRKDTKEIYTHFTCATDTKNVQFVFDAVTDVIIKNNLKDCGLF
ALDH1A1 block: ALDH1A1 (human) enzyme inhibition | P00352 | Potency, µM (highest dose often 75.3 µM), hits mostly inhibitors | Purified ALDH1A1, NADH fluorescence, propionaldehyde substrate | actives 7.3% (n = 220,000); active = well fitted inhibition curve with a large enough effect, not every such curve was filed as active; inconclusive = small, poorly fitted or top-dose-only effect, or another doubt; inactive = no such curve, though single readings can be large or run the other way
PNC assembly inh: blocks assembly of the perinucleolar compartment. PC3M PTB-GFP, PNC prevalence imaging, 16 h; stronger effect = lower value. activity change (PNC), negative = inhibition, % at 10 µM. actives 3.1% (n = 140,000);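 active = readout at or below -70, meaning at least 70% loss of cells showing the perinucleolar compartment, a nuclear body marking cancer cells; inconclusive = readout between -30 and a set limit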
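Read-out is percentage of cells bearing a perinucleolar compartment, from automated 20x imaging of fixed, Hoechst-stained PC3M PTB-GFP cells. Cells were seeded 4 h, then exposed 16 h to compound (23 nl of library stock) in duplicate plates.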
HttQ103 aggreg: inhibitors of mutant huntingtin aggregate formation in PC12 cells. actives 1.1% (n = 220,000). PC12 HttQ103-GFP aggregates, Acumen cytometry, 40 h. Potency, µM (top dose mostly 46.1 µM), usual class: inhibitors; also: nearly all actives have a fitted effect of over 60% in size
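Compounds (qHTS titration) were added to PC12 cells expressing an ecdysone-driven HTT exon 1 Q103–GFP fusion after induction with 100 nM tebufenozide. Aggregate formation was measured as GFP objects in cell lysates.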
Each line names hits and unclear results; the compound was inactive in the other large screens; ! = a repeat was not active. In the library only some 11% were active in any assay of this set; here they are far more common. Unless noted, calls follow the shape of the dose curve; as a rule, active = well fitted curve in the direction sought with a large enough effect; inconclusive = small, poorly fitted or top-dose-only effect, or another doubt; inactive = no such curve, though single readings can be large; an effect the other way counts as inactive or inconclusive.

COc1cc(C(=S)N2CCCC2)cc(OC)c1OS(=O)(=O)c1ccc(NC(C)=O)cc1	HPGD inh 22.4µM, ALDH1A1 block inconclusive
O=S(=O)(c1ccc(N2CCOCC2)cc1)N1CCOCC1	none
CCOc1ccc(CNC(=S)N/N=C\c2ccc([N+](=O)[O-])cc2)cc1	ALDH1A1 block 3.2µM, PNC assembly inh -92
NC1=NC(=O)/C(=C/c2cn(CCC(=O)O)nc2-c2ccc(F)cc2)S1	HPGD inh 25µM
O=C(CN1CCCCCC1=O)N1CCN(S(=O)(=O)c2cccs2)CC1	none (no result: HPGD inh, PNC assembly inh)
c1ccc(CSc2nnnn2-c2ccccc2)cc1	ALDH1A1 block inconclusive
C[N+]1(CC2COC3(CCCCC3)O2)CCCC1 (stereo not given)	GoLoco inh red 10µM, PNC assembly inh inconclusive
COc1cc2c3cc1Oc1c(OC)c(OC)cc4c1[C@@H](Cc1ccc(O)c(c1)Oc1ccc(cc1)C[C@@H]3N(C)CC2)CN(C)C4	none (no result: PNC assembly inh, HttQ103 aggreg)
O=C1c2ccccc2C(=O)C1c1ccc2ccccc2n1	ALDH1A1 block 25µM!
N#C/C(=C/c1ccc(N2CCCCC2)o1)C(=O)Nc1ccc(Cl)cc1	PNC assembly inh -123.2, HttQ103 aggreg inconclusive
O=C(c1cc2ccccc2c(=O)o1)N1CCc2ccccc2C1	HPGD inh 25µM, PNC assembly inh inconclusive
Cc1cc(C)n(-c2ccc(OCC(=O)O)nn2)n1	ALDH1A1 block inconclusive, PNC assembly inh -115
O=C(NC(=S)NCCSc1ccccc1)c1cccnc1	ALDH1A1 block 14.1µM, PNC assembly inh -95.1
COC(=O)CCC(=O)OC1(C)C(=O)C=C2C=C(C3CC3)N(c3ccc(OC)cc3)C=C2C1=O (stereo not given)	none (no result: PNC assembly inh, HttQ103 aggreg)
COc1cccc(-c2noc(-c3ccc(Br)o3)n2)c1	none (no result: HTT cytoprotect, HPGD inh, PNC assembly inh, HttQ103 aggreg)
Cc1nc(N2CCOCC2)c2nc(-c3ccccc3)n(CCN3CCCC3)c2n1	HPGD inh inconclusive, ALDH1A1 block inconclusive (no result: PNC assembly inh, HttQ103 aggreg)
O=C(NC1CCCCC1)N1CCN(c2ncccn2)CC1	PNC assembly inh -83.4
COc1ccccc1CN1C(=O)CN(C2CCCCCC2)C(=O)C1c1ccc(F)cc1 (stereo not given)	ALDH1A1 block inconclusive, PNC assembly inh inconclusive
CC/C=C\C/C=C\C/C=C\CCCCCCCCCC(=O)O	none (no result: PNC assembly inh, HttQ103 aggreg)
c1ccc2c(Nc3ccc4c(c3)OCCO4)c3c(nc2c1)CCCC3	none (no result: HPGD inh, PNC assembly inh)
N#CCCN(C1CCCCC1)S(=O)(=O)CCOc1ccccc1	ALDH1A1 block 8.91µM, PNC assembly inh inconclusive
O=C(Nc1ccc(N2CCOCC2)c2nonc12)C1CCCC1	ALDH1A1 block inconclusive
Cc1ccc2nc(NC(=O)COC(=O)CSc3nc(C)cc(C)n3)sc2c1	HPGD inh inconclusive, ALDH1A1 block 13µM
CCCCCSc1nnc(-c2ccccc2NC(C)=O)c(=O)[nH]1	HTT cytoprotect 2.8µM (no result: HPGD inh, PNC assembly inh)
O=C1CC(N(CCc2ccccc2)C(=S)Nc2ccccc2)C(=O)N1c1ccc(Br)cc1 (stereo not given)	ALDH1A1 block inconclusive, HttQ103 aggreg inconclusive
NC[C@@H](O)CSCc1ccc(Cl)cc1	none (no result: PNC assembly inh, HttQ103 aggreg)
Clc1cccc2c1CN(C1=NCCN1)C2	none (no result: PNC assembly inh, HttQ103 aggreg)
CC(C)CN1C(=O)c2ccc(C(=O)Nc3ccncc3)cc2C1=O	ALDH1A1 block 0.63µM
COc1ccc(CN2CCN(C(=O)C3CCC(CNS(=O)(=O)c4ccc(C)cc4)CC3)CC2)c(OC)c1OC (stereo not given)	ALDH1A1 block 20µM (no result: HPGD inh, PNC assembly inh)
O=c1cc(CN2CCN(c3ccccc3O)CC2)nc2sccn12	HPGD inh inconclusive, ALDH1A1 block 25µM
C/C=C/COc1nc2c(c(=O)n(C)c(=O)n2C)n1C	PNC assembly inh -100
O=C(O)CN1CCCCC1	none (no result: HPGD inh, PNC assembly inh)
CCOC(=O)c1sc(N(Cc2ccccc2)C(=O)COC(=O)c2cnccn2)nc1C	none (no result: HPGD inh, PNC assembly inh)
O=C(NN=C1C2CC3CC(C2)CC1C3)c1ccccc1O	none (no result: HPGD inh, ALDH1A1 block, PNC assembly inh)
